Measured values: paper PMC8769072, “Proteome‐scale mapping of binding sites in the unstructured regions of the human proteome” (Molecular Systems Biology, 2022)

Chain of KEAP1 321-609, Q14145 (Q14145 321-609): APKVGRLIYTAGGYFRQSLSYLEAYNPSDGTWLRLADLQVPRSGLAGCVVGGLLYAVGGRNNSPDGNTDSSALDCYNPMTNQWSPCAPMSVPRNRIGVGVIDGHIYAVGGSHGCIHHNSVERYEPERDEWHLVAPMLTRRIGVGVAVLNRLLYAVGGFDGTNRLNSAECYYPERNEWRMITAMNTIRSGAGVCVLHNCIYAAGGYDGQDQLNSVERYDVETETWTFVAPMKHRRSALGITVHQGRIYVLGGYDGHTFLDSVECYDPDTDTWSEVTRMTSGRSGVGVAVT
Chain of KPNA4 68-487, O00629 (O00629 68-487): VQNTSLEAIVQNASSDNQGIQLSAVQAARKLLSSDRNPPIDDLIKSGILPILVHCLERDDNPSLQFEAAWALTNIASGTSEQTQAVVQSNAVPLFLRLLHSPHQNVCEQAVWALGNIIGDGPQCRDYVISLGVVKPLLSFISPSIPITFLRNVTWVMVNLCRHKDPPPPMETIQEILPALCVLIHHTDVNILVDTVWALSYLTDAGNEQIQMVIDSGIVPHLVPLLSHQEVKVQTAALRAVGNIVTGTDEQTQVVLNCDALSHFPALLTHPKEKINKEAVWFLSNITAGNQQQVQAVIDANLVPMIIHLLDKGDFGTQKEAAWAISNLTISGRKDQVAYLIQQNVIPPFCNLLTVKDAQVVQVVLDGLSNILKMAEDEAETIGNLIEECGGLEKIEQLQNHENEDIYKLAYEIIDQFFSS

KRPHQEFGISSQGAYL [PDE3B, Q13370]
selected by phage display (KPNA4 68-487, O00629): confidence 2 (active)

WEDLEARINAENEVPI [CEP170B, Q9Y4F5]
selected by phage display (MAP1LC3A 2-121, Q9H492): confidence 2 (active)

PQALERADGSWAWVVL [SLC16A5, O15375]
selected by phage display (MAP1LC3A 2-121, Q9H492): confidence 3 (active) | selected by phage display (MAP1LC3B 2-119, Q9GZQ8): confidence 3 (active)

TENDDFAILFAPKAAM [ATG2B, Q96BY7]
selected by phage display (MAP1LC3A 2-121, Q9H492): confidence 3 (active)

GPEAASGEWELLRLDS [ESPL1, Q14674]
selected by phage display (MAP1LC3A 2-121, Q9H492): confidence 2 (active)

SPNREWEVLQPAPHQV
selected by phage display (MAP1LC3A 2-121, Q9H492): confidence 3 (active)

MVEAGGLLEKWTLLEE [APOBR, Q0VD83]
selected by phage display (MAP1LC3A 2-121, Q9H492): confidence 4 (active)

SLAPVKRTYEQMEFPL [ADNP, Q9H2P0]
selected by phage display (KPNA4 68-487, O00629): confidence 3 (active)

PINPSTGELSTSSSSN [MCC, P23508]
selected by phage display (KEAP1 321-609, Q14145): confidence 4 (active)

TVNEWAHLQEDTNSHI [ANKRD62, A6NC57]
selected by phage display (MAP1LC3A 2-121, Q9H492): confidence 4 (active)

QGSRQDSWEVVEGLRG [OSBPL3, Q9H4L5]
selected by phage display (MAP1LC3A 2-121, Q9H492): confidence 2 (active)

PSPETGEAKRSAFVEV [PRDM8, Q9NQV8]
selected by phage display (KEAP1 321-609, Q14145): confidence 3 (active)

TAQQLETTTERWLVID [CC2D1A, Q6P1N0]
selected by phage display (MAP1LC3A 2-121, Q9H492): confidence 3 (active)

GWETVEMHPAYTEEEL [NUCB1, Q02818]
selected by phage display (MAP1LC3A 2-121, Q9H492): confidence 2 (active)

RQEEKQVLLQADWTLL [ZNF579, Q8NAF0]
selected by phage display (MAP1LC3A 2-121, Q9H492): confidence 2 (active)

DGDTLDSDEFAILDAP [ATG2A, Q2TAZ0]
selected by phage display (MAP1LC3A 2-121, Q9H492): confidence 4 (active)

FPSSGFTDLAEIVSRI [PNPLA6, Q8IY17]
selected by phage display (MAP1LC3A 2-121, Q9H492): confidence 3 (active)

YDPVTGEWKSLAKLPE [KLHL24, Q6TFL4]
selected by phage display (KEAP1 321-609, Q14145): confidence 3 (active)

DLKRRLDSITSSQSSA [KDR, P35968]
selected by phage display (KPNA4 68-487, O00629): confidence 2 (active)

LENNSETGELQPVLPE [TRIM37, O94972]
selected by phage display (KEAP1 321-609, Q14145): confidence 2 (active)

RGLKRSLSEMEIGMVV [SRF, P11831]
selected by phage display (KPNA4 68-487, O00629): confidence 2 (active)

GVKRTYSEVYPGQQYL [ZMIZ2, Q8NF64]
selected by phage display (KPNA4 68-487, O00629): confidence 3 (active)

GWDYGIGGGWDHISVR [TECPR1, Q7Z6L1]
selected by phage display (MAP1LC3A 2-121, Q9H492): confidence 2 (active)

WEEFESLQKQEVKNLH [PTPN6, P29350]
selected by phage display (MAP1LC3A 2-121, Q9H492): confidence 2 (active)

LESKRPRLEQVSDSHF
selected by phage display (KPNA4 68-487, O00629): confidence 2 (active)

ELKRIKTEDGEGIVIA [FOXK2, Q01167]
selected by phage display (KPNA4 68-487, O00629): confidence 2 (active)

ESPSVKRMRLSEGWAT [MEF2C, Q06413]
selected by phage display (KPNA4 68-487, O00629): confidence 2 (active)

KRPRYDDTVKINSMGG [ZNF318, Q5VUA4]
selected by phage display (KPNA4 68-487, O00629): confidence 3 (active)

WKRDSSGNKIMHPVSG [NUDT9, Q9BW91]
selected by phage display (KPNA4 68-487, O00629): confidence 2 (active)

EDSIEPPHKRLALSSE [DMTF1, Q9Y222]
selected by phage display (KPNA4 68-487, O00629): confidence 3 (active)

AEQSKRPRLEVGHQGV [EP400, Q96L91]
selected by phage display (KPNA4 68-487, O00629): confidence 3 (active)

NLAPSDEESSWTTLSQ [APBB2, Q92870]
selected by phage display (MAP1LC3A 2-121, Q9H492): confidence 2 (active)
